# aSyn UTR act: Activators via SNCA 5'UTR binding, MLPCN. alpha-synuclein 5'UTR reporter, activators screen. activity score, % (tested at 7.5 µM), hits read low. hit rate 7.1% among 300,000. AID 1814, 2009; in the data active = activity score below about -60%
# Numbers stand for hits; n = inactive. A selection follows.
SMILES,aSyn UTR act
Cc1ccc2c(c1)sc1nc(=O)n(-c3cccc(Cl)c3)c(=O)n12,-209
COc1cc(NC(C)=O)ccc1NC(=O)c1cc2ccccc2o1,-83
COCCCNC(=O)c1cc2c(-c3ccc(Cl)cc3)nn(C)c2s1,-72
Cc1cc(C)[n+]2n1C(=O)C(c1ccccc1)=C2[O-],-93
O=C(/C=C/Nc1ccc([N+](=O)[O-])cc1)c1ccc(Br)cc1,-74
O=C(c1cc(COc2ccc(F)cc2Cl)on1)N1C[C@H]2CC[C@H]1C2,-163.6
COc1ccccc1Nc1nc2ccc(C)cc2cc1C#N,-87
Nc1c(C(=O)Nc2ccc3c(c2)OCCO3)nnn1Cc1ccc(Cl)cc1,-212.0
COC(=O)c1ccc(CSC2=NCCS2)cc1,-83
Cn1cc(C(=O)c2ccc(Cl)cc2Cl)cc1C(=O)N/N=C(\N)COc1ccc(Cl)cc1Cl,n
COc1cc(OC)cc(C(=O)Nc2ccc(C(=O)c3ccncc3)cc2)c1,-71.9
COc1ccccc1NC(=O)Nc1ccc2c(c1)CCC2,-126
COCCN1C(=O)/C(=C/c2ccc(N3CCCC3)cc2)SC1=S,-85.4
CCOC(=O)CCSc1nc(C)c2cc(C)ccc2n1,-87
CCn1c(COc2ccc(C)cc2)nc2ccccc21,-126
C=CCn1cnc2c(nnn2-c2ccc(C)c(C)c2)c1=O,-122.4
CCOc1ccc(/C=C/C2=Cc3c(sc(NC(=O)CSc4n[nH]c(N)n4)c3C#N)C(C)(C)C2)cc1,-95
O=C1N(c2ccccc2)C[C@@H]2C[C@@H](c3cc4ccccc4o3)N3CCC[C@@]123,-594
COc1cc(/C=C2\SC(=S)N(CCC(=O)N3CCCCC3)C2=O)cc(OC)c1OC,-95
CC1(C)CC(=O)c2sc(NC(=O)C3COc4ccccc4O3)nc2C1 (centres undefined),-101
COc1ccc(-c2ccc(NC(=O)c3ccc(Br)o3)cc2)nn1,-110.4
C=CCc1ccc(OCC(O)COCC)c(OC)c1 (centres undefined),-76
Oc1ccc2c(c1)oc1cc(O)ccc12,-177.6
Cc1oc(-c2ccc3ccccc3c2)nc1CN(C)C(C)c1ccncn1 (centres undefined),-80
Cc1cccc(NC(=O)c2ccc(NCC3CCCO3)c([N+](=O)[O-])c2)n1 (centres undefined),-120.6
SMILES,aSyn UTR act
Cc1cc(NC(=O)Cc2ccsc2)ccc1Br,-112
Cn1cccc1C(=O)C(=O)Nc1ccccc1C(F)(F)F,-129.7
CCOC(=O)CSc1nc2cc(OC)ccc2cc1C#N,-109.0
COc1ccc(-c2noc(-c3ccco3)n2)cc1OC,-110.3
Cc1ccc(OCc2cc(C(=O)N3CCN(C)C[C@@H]3c3ccccc3)no2)cc1C,-106.3
Cc1nnc(SCc2ccccc2)nc1-c1ccccc1,-124
O=C(Nc1ccc(Cl)cc1)Nc1ccc(Br)cn1,-103
CCc1ccc(OCc2ccc(C(=O)OC)o2)cc1,-219.7
Brc1ccccc1OCCCn1cnc2ccccc21,-93
O=C(Nc1ccc2nc3n(c(=O)c2c1)CCCCC3)c1ccccc1[N+](=O)[O-],-87
COc1ccc(C2CC(c3ccc4ccccc4c3OC(C)=O)=NN2C(C)=O)cc1 (centres undefined),-203
CCc1sc(C(=O)Nc2cccnc2)cc1Br,-110.5
Cc1ccc(OCC(=O)NC2CCCC2)c(C)c1,-67
O=C(Cc1noc2ccccc12)Nc1ccc(Cl)cc1,-68.5
COC(=O)c1ccc(NC(=O)Cc2ccccc2)cc1,-123
COCCCNc1nnc(Cc2ccc(Cl)cc2)c(=O)[nH]1,n
COc1cccc2cc(CC(=O)c3ccc(C)cc3C)c(=O)oc12,-185.0
O=C(CNC(=O)c1cn2ccccc2n1)Nc1ccc(F)c(F)c1,-208.6
O=C(Nc1ccsn1)c1ccc(Cl)cc1Cl,-162
CSc1ccc(NC(=O)Nc2ccccc2C(N)=O)cc1,-92
CCC(C)(C)C1CCC(=NNC(=O)c2ccoc2C)CC1 (centres undefined),-112
Cc1c(Cl)cccc1NC(CC(=O)c1ccccc1)C(=O)O (centres undefined),-102.2
COc1ccc(-n2cccc2/C=C2/NC(=O)N(c3cccc(Cl)c3)C2=O)cc1,-143
COc1ccccc1OCC(=O)Nc1nc(C)c(C)s1,-83
c1ccc(CSc2cc3ccccc3[nH]2)cc1,-132.3
SMILES,aSyn UTR act
Cc1ccc(C)c(-c2[nH]ncc2CN2CCCC(CO)(Cc3ccccc3C)C2)c1 (centres undefined),n
COc1cc(SC)ccc1C(=O)Nc1cccc(C)n1,-88
Cn1cc(Br)c(C(=O)Nc2sc3c(c2C(N)=O)CCC3)n1,-94.6
O/N=C/c1ccn(-c2ccc(Br)cc2)c1,-84.1
Cc1cc(/C=C2/C(=O)N(C)C(=S)N2C)c(C)n1C1CC1,-140
COc1ccc(Nc2oc(COc3ccccc3OC)nc2C#N)cc1,n
COc1ccc(C(=O)NNC(=O)c2cccc(F)c2)cc1,-82
CC(C)(C)SCCNC(=O)/C=C/c1ccc(F)cc1,-68
Cc1cc(N/N=C/c2c(O)ccc3ccccc23)nc(-c2ccccc2O)n1,n
CCN(CC)Cc1c(O)ccc2c(=O)c(-c3ccccc3)coc12,-64.3
Cn1c(O)c(/C=N/NC(=O)c2cc3ccccc3cc2O)c2ccccc21,-84
CCOC(=O)c1ccc(Nc2ncccc2[N+](=O)[O-])cc1,-218
CC(C)[C@H](NC(=O)c1cccc(S(=O)(=O)N2CCOCC2)c1)C(=O)Nc1nc2ccccc2s1,-71.5
Cc1noc(/C=C/c2ccccn2)c1[N+](=O)[O-],-211
CC1=NN(C(N)=S)C(=O)C1N=Nc1cccc([N+](=O)[O-])c1 (centres undefined),-121
Cc1cc(O)c(C(=O)Cc2csc(C)n2)c(O)c1,-132
O=C(Nc1cc([N+](=O)[O-])ccc1O)c1cccc([N+](=O)[O-])c1,-96
Cc1ccc(S(=O)(=O)Nc2ccccc2CNc2ccccn2)cc1,-75
CN1CCN(c2nc(-c3ccc(Br)cc3)nnc2-c2ccccc2)CC1,-123.4
Cc1ccc(NC(=O)c2ccnc(C(C)(C)C)c2)cc1,-126.9
Nc1cccn2c(-c3ccc(Cl)cc3)cnc12,-260
C/C(=N\NC(=O)c1ccccc1)c1cccc(Br)c1,-109.7
O=C(N=C1SCC(=O)N1c1ccccc1Cl)c1ccccc1,-210
Cc1c(C)c(C)c2[nH]c(-c3ccc4c(c3)OCO4)nc2c1C,-76
N/C(=N\OC(=O)c1ccco1)c1cccc([N+](=O)[O-])c1,-210
SMILES,aSyn UTR act
O=C(Nc1ccc(O)cc1)c1cc2n(n1)C(C(F)(F)F)CC(c1ccco1)N2 (centres undefined),-65.8
O=C(/C=C/c1ccc(Br)o1)Nc1nccs1,-149.2
Cc1cc(N2CCOCC2)nc2ccc(NC(=O)CCC(=O)N3CCN(c4ccccc4)CC3)cc12,-87.4
Cc1ccc(N=Cc2sc(O)c3ccccc23)c(C)c1,-189.7
COc1ccc2c(c1OC)c(=O)n1c3ccc(OC(C)C(=O)NCCN4CCOCC4)cc3c3ccnc2c31 (centres undefined),-65
O=C(NC1CC1)C1CCN(c2nc3ccccc3s2)CC1,-86
O=C(OCCC1Oc2cccnc2NC1=O)c1ccc([N+](=O)[O-])cc1 (centres undefined),n
C/C(CC(=O)NCc1ccccc1Cl)=N/NC(=O)c1ccccn1,-116
Fc1ccccc1Nc1nc2ccccc2n2nnnc12,-146.1
O=C(Nc1nnc(SCc2ccc(F)cc2)s1)c1ccccn1,n
Cc1ccccc1/C=N/Nc1nc2ccccc2[nH]1,-114.8
Cc1ccc(-c2nnc(-c3ccc4c(c3)OCO4)o2)cc1,-116
O=[N+]([O-])c1ccc(Cl)cc1Sc1nc2ccccc2o1,n
CCOC(=O)c1c(C)oc2c1c(CN1CCN(C(=O)OCC)CC1)c(O)c1ccccc12,-205
